# Bioassay records as filed in PubChem BioAssay.
# An excerpt weighted towards active compounds, which were near 6.5% of everything screened.
# HCMV antiviral: blocks human cytomegalovirus replication | HFF cells, HCMV-luciferase reporter, 72 h; active compounds read low | activity change, negative = inhibition, % at 57.5 µM | 410,000 compounds, 4.5% hits | AID 1259415; in the data active means activity change below about -60%; inconclusive means no clear call, values can overlap the other calls; inactive means above about -39%
#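 HFF cells seeded 16 h at 37C, treated with compounds, infected with luciferase-reporter HCMV at MOI 1 PFU/cell; luciferase read at 72 h post infection, normalized to buffer-only and Salinomycin controls.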
# VACV mCherry inh: inhibitors of vaccinia virus infection (mCherry reporter signal). Vaccinia virus mCherry reporter infection, fluorescence. Potency, µM (highest dose often 36.5 µM), for the others: at the top dose activity change, negative = inhibition, actives largely listed as inhibitors. 310,000 compounds, 0.63% hits. AID 720579; calls by dose curve; tested in A549 cells; further: potency means the concentration at half of the fitted maximal effect; nearly all actives have a fitted effect of over 35% in size
# FMDV antiviral: antivirals against foot and mouth disease virus | FMDV antiviral cell-based qHTS | 410,000 compounds, 1.2% hits | Potency, µM (series often up to 57.9 µM), for inactives: top-dose activity change, negative = inhibition, usual class: inhibitors | AID 1159524; calls by dose curve; tested in HEK293T cells; further: read-out not given here; potency means the concentration at half of the fitted maximal effect; nearly all actives have a fitted effect of over 45% in size
# VACV Venus inh: inhibitors of vaccinia virus (Venus reporter). Vaccinia virus Venus reporter expression, fluorescence. Potency, µM (doses to about 36.5 µM), for the others: top-dose activity change, negative = inhibition, most hits filed as inhibitors. 330,000 compounds, 0.46% hits; calls by dose curve; tested in A549 cells; further: potency means the concentration at half of the fitted maximal effect; nearly all actives have a fitted effect of over 30% in size
# Lassa entry inh: Lassa virus entry inhibition | Potency, µM (top dose mostly 37.9 µM), for the others: at the highest dose activity change, negative = inhibition, most hits filed as inhibitors | Lassa virus pseudotype entry inhibition, cell reporter | 300,000 compounds, 1.2% hits; calls by dose curve; tested in HEK293 cells; further: potency means the concentration at half of the fitted maximal effect; nearly all actives have a fitted effect of over 50% in size
# Marburg entry inh: Marburg virus entry inhibition. Marburg virus pseudotyped entry inhibition, cell reporter. Potency, µM (titrated, usually from 37.8 µM), for the others: top-dose activity change, negative = inhibition, hits mostly inhibitors. 300,000 compounds, 1.8% hits. AID 540276; calls by dose curve; tested in HEK293 cells; further: potency means the concentration at half of the fitted maximal effect
# * marks the source's active call; other numbers are inactive results; i = inactive; ? = inconclusive; nt = not tested or not shown; [ ] = remark or other dose. On the % scale 0 is the no-effect control and ±100 the full control effect.
SMILES,HCMV antiviral,VACV mCherry inh,FMDV antiviral,VACV Venus inh,Lassa entry inh,Marburg entry inh
COc1ccc(-n2nc3c(N4CCCC(C(=O)NCCc5ccccc5C)C4)nnc(C)c3c2C)cc1 (centres undefined),-87*,-27%,-7%,-8%,-17%[46.1 µM],nt
CCOC(=O)c1c(-c2ccccc2)oc2ccc(N(C(C)=O)S(=O)(=O)c3cc(C)ccc3C)cc12,-106*,-30%,11%,-18%,-11%[46.1 µM],-12%[46.1 µM]
CC(=O)OC1C[C@@]2(C)C(c3ccoc3)C[C@H]3O[C@@]32[C@@]2(C)C(=O)C(O)=C3C(C)(C)C(=O)C=C[C@]3(C)C12 (some centres undefined),nt,7.1µM*,7.9µM*,8.9µM*,nt,nt
CO[C@]12CC(COC(=O)c3cncc(Br)c3)CN(C)[C@@H]1Cc1cn(C)c3cccc2c13 (some centres undefined),nt,-16%,-14%,-4%,nt,nt
CCCOc1ccc(S(=O)(=O)N2CCN(C)CC2)c2ccccc12,-61*,?,11%,-25%,-2%,-3%
O=C(c1cc2c(s1)-c1ccccc1S(=O)(=O)C2)N1CCN(Cc2ccccc2)CC1,-74*,?,20µM*,?,nt,-2%
CC(C)N1CCc2c(sc(NC(=O)c3ccc([N+](=O)[O-])o3)c2C(N)=O)C1,-98*,nt,nt,nt,nt,nt
Cc1cccc(Cc2c(C)nc3c(-c4ccccc4)c(C)[nH]n3c2=O)c1,-79*,?,-9%,?,?,?
CC1CCC(C(C)C)C(OC(=O)Cn2c(-c3ccccc3)[n+](C)c3ccccc32)C1 (centres undefined),-100*,?,13µM*,?,7.1µM*,5.8µM*
C[C@@H]1CC2CCCC2[C@]2(O1)C(=O)Nc1ccccc12 (some centres undefined),nt,nt,nt,nt,nt,-4%[14.2 µM]
Clc1cccc2c1Sc1ccccc1CC2N1CCNCC1 (centres undefined),?,?,-22%,?,5.2µM*,?
CCOc1ccccc1NC(=O)Nc1cc2c(cc1N1CCCCC1)n(CC)c(=O)n2CC,-62*,-15%,0%,-21%,?,nt
CC1(C)[C@H](C(=O)NC2CCCCCC2)CC[C@]1(C)C(=O)O,nt,nt,nt,nt,nt,21%
O=C(CN1C(=O)c2ccccc2S1(=O)=O)NC(Nc1ccccc1F)C(Cl)(Cl)Cl (centres undefined),-105*,-5%,-5%,5%,5%,-8%
Cc1cc(NC(=O)C(C)SCC(=O)OCC(=O)N(C)c2ccccc2)no1 (centres undefined),-28,i,-9%,-1%,17%,?
Cn1cc(/C=C/c2ccnc3ccccc23)c2ccccc21,nt,?,nt,72%,nt,nt
O=C(CSc1n[nH]c(-c2ccc(Cl)cc2Cl)n1)Nc1ccccn1,-40,-27%,-27%,-13%,5%,-12%
Cc1csc(NC(=O)c2ccc(OCC3CCCO3)cc2)n1 (centres undefined),-13,-12%,-68%,-4%,3.5µM*,4.5µM*
COc1ccc(/C=N/NC(=O)c2cccc(Br)c2)cc1Cn1cc(Cl)cn1,-14,?,?,?,?,7.1µM*
C[C@@H](CO)NC(=O)c1[nH]cnc1C(=O)Nc1ccccc1,5,nt,nt,nt,nt,nt
CN1CCO/C1=C(\C(Cl)=C(Cl)Cl)[N+](=O)[O-],16,-6%,8%,-3%,3%,7%[14.2 µM]
Cc1cc(N/N=C/c2cccc(Cl)c2)nc(NCc2ccccc2)n1,-2,?,-21%,?,?,18µM*
CC(C)(C)C(=O)OCCNc1nc(-c2cccs2)nc2ccccc12,nt,-24%,nt,-22%,nt,nt
Cc1cc(C(=O)COC(=O)c2ccc(O)cc2O)c(C)n1-c1ccccc1,-12,?,-22%,?,11µM*,?
O=C1[C@H]2[C@@H]3[C@@H](O)[C@H](O)CC(=NOCc4ccccc4)[C@H]3CC[C@H]2C(=O)N1C1CCCCC1,nt,nt,nt,nt,?,-25%[14.2 µM]
SMILES,HCMV antiviral,VACV mCherry inh,FMDV antiviral,VACV Venus inh,Lassa entry inh,Marburg entry inh
CCOc1ccc(Cl)cc1/C=C1/C(=O)ON=C1C,78,i,40µM*,-2%,11%[46.1 µM],14%[46.1 µM]
Cc1cc(Cl)ccc1NC(=O)CCC(=O)N/N=C/c1cccnc1,-68*,-15%,6%,2%,16%[46.1 µM],2%[46.1 µM]
Cc1ccccc1-c1ccc2c(c1)COCC(=O)N2C,1,nt,nt,nt,nt,nt
CNC[C@@H](Cc1ccccc1)NC[C@@H](CC1CCCCC1)NCCCc1ccccc1,-101*,?,?,?,nt,nt
Cc1nn(CCCC(=O)NCCc2ccc(Cl)cc2)c(=O)c2c1sc1ccccc12,-16,-8%,-15%,-7%,?,?
O=C(CCCc1nc(-c2ccccc2)no1)Nc1cccnc1,-24,-16%,0%,-17%,-11%,?
CN1CCN(c2ccccc2NC(=O)c2cccc([N+](=O)[O-])c2)CC1,10,nt,-3%,nt,nt,nt
COc1ccc2nc(Nc3nc(CSc4nnnn4-c4ccccc4)cc(=O)[nH]3)nc(C)c2c1,-10,nt,15%,nt,0%,1%
COc1cc(C(O)c2nc(C(=O)NCCN3CCOCC3)cs2)cc(OC)c1OC (centres undefined),-18,nt,nt,nt,nt,nt
CC(Oc1ccccc1)C(=O)Nc1nc(-c2ccccn2)cs1 (centres undefined),?,7.1µM*,-21%,?,-19%,-14%[46.1 µM]
CC(=O)c1cccc(NC(=O)C(=O)Nc2cccc3ccccc23)c1,-60*,-8%,79%,-9%,-28%,?
COc1ccc2c(Sc3ccc(Cl)cc3)c(C(=O)N3CCCCC3)[nH]c2c1,-101*,-10%,70%,-15%,-22%[46.1 µM],?
O=C(NCCc1ccccc1)c1csc(C(O)Cc2ccc(F)cc2)n1 (centres undefined),7,nt,nt,nt,nt,nt
COc1ccc(N=C2NC(=O)/C(=C\C=C\c3ccccc3)S2)cc1,-25,0%,-5%,-10%,?,-2%[46.1 µM]
Nc1ccc(Cn2ccc3c4c(N)nc(N)nc4ccc32)cc1,-99*,0.35µM*,?,?,?,?
Cc1ccc(-n2[nH]c(C)c(C=Nc3ccc4[nH]c(=O)[nH]c4c3)c2=O)cc1,23,?,32µM*,?,?,?
Cc1ccc(C)c(Nc2nc(-c3ccccc3)c3cc(Br)ccc3n2)c1,-15,3%,-16%,9%,5%[46.1 µM],nt
